Assay outcomes as filed in PubChem BioAssay.
BAZ2B block – blocks human BAZ2B; AID 504333; Q9UIF8; AlphaScreen BAZ2B-H3K14Ac peptide displacement; Potency, µM (highest dose often 114 µM), for inactives: at the highest dose activity change, negative = inhibition, usual class: inhibitors; 360,000 compounds, 4.4% hits; also: potency is read from the fitted curve at half-maximal effect; % is scaled to controls: 0 for no effect and ±100 for the full control effect; nearly all actives have a fitted effect of over 60% in size
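AlphaScreen luminescence quantifies BAZ2B engagement of H3K14Ac peptide; the protein and biotinylated peptide are both at 50 nM final, buffer PBS pH 7.4 with 0.01% Tween-20, all steps at room temperature.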
G9a inh – inhibitors of human histone lysine methyltransferase G9a; 350,000 compounds, 8.8% hits; G9a H3K9 monomethylation, AlphaScreen, 2 h; Potency, µM (highest dose often 102 µM), inactives show at the top dose activity, negative = inhibition, actives largely listed as inhibitors; AID 504332; Q96KQ7; also: potency is read from the fitted curve at half-maximal effect; % is scaled to controls: 0 for no effect and ±100 for the full control effect; nearly all actives have a fitted effect of over 75% in size
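AlphaScreen read-out: biotin-H3K9 peptide (500 nM) methylation by 20 nM enzyme with 20 uM SAM, 2 h at room temperature after 15 min compound preincubation; anti-monomethyl H3K9 antibody plus donor/acceptor beads, 10 min dark.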
JMJD2A Tudor – inhibitors of human JMJD2A Tudor domain | AlphaScreen JMJD2A-Tudor / H3K4me3 peptide binding | Potency, µM (series often up to 114 µM), for the others: top-dose activity change, negative = inhibition, actives largely listed as inhibitors | O75164 | 390,000 compounds, 4.4% hits; also: potency is read from the fitted curve at half-maximal effect; % is scaled to controls: 0 for no effect and ±100 for the full control effect; nearly all actives have a fitted effect of over 50% in size
Six1-Eya2 inh – inhibitors of human Six1/Eya2 interaction; Q15475+O00167; AlphaScreen GST-Six1/His-Eya2 binding, biochemical; active compounds read low; activity change, % (no concentration beside the values); 360,000 compounds, 0.56% hits; AID 651725; in the data active = activity change below about -65%; inconclusive = mostly about -30% to -63%; also: % is scaled to controls: 0 for no effect and ±100 for the full control effect
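AlphaScreen with GST-Six1 and His-Eya2 (5X mix: 250 nM and 500 nM), glutathione donor and nickel acceptor beads; buffer 50 mM Tris pH 8.0, 300 mM NaCl, 1 mM TCEP; 1 h at 37 C in the dark.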
HP1b binding inh – blocks HP1-beta chromodomain binding to methylated histone tails; P83916; AlphaScreen HP1-beta / biotin-H3K9me3 peptide binding; Potency, µM (series often up to 114 µM), for the others: top-dose activity change, negative = inhibition, hits mostly inhibitors; 390,000 compounds, 0.56% hits; also: potency is read from the fitted curve at half-maximal effect; nearly all actives have a fitted effect of over 70% in size
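AlphaScreen: HP1-beta (50 nM) preformed 30 min with biotin-H3(1-18)K9me3 peptide (50 nM) in PBS pH 7.4, 0.01% Tween-20. Compound added for 30 min at RT, then streptavidin donor/nickel chelate acceptor beads (10 ug/mL) for 30 min.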
CtBP-E1A inh – CtBP/E1A binding inhibition. activity change, % (no concentration beside the values). 340,000 compounds, 0.49% hits. AID 651724. AlphaScreen GST-E1A/His-CtBP binding, 1536-well; active compounds read low; in the data active = activity change below about -65%; inconclusive = mostly about -30% to -63%; also: % is scaled to controls: 0 for no effect and ±100 for the full control effect
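Protein mix (5X: 125 nM each GST-E1A, His-CtBP) was incubated with pinned compound 2 h at 37 deg C in dark, in 50 mM Tris pH 8.0 buffer with 300 mM NaCl. Glutathione donor and nickel acceptor beads followed; AlphaScreen signal read after 1 h.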
The depositor's hits bear a star; ? = inconclusive; nt = not tested or not shown; [ ] = remark or other dose. Sampled rows, rich in hits. Any-hit rate of the full collection: about 10%. Unless noted, calls follow the shape of the dose curve; as a rule, active = well fitted inhibition curve with a large enough effect; inconclusive = small, poorly fitted or top-dose-only effect; inactive = no such curve, though single readings can be large or run the other way.

SMILES	BAZ2B block	G9a inh	JMJD2A Tudor	Six1-Eya2 inh	HP1b binding inh	CtBP-E1A inh
COc1ccc(CCNC(=O)CS(=O)(=O)c2cn(CC(=O)N(C(C)C)C(C)C)c3ccccc23)cc1OC	-1%	17%	-1%	-2	25%	10
COc1ccc2c(c1)C(C)CC(C)(C)N2C(=O)NC1CCCCC1 (centres undefined)	?	45µM*	-31%	-5	-11%	0
Cc1nnc(NC(=O)CCN2C(=O)/C(=C\c3ccccc3)SC2=S)s1	2%	79µM*	-4%	-2	52%	-3
CCN1CCOC(=O)C1CC(=O)Nc1ccc(C(C)=O)cc1 (centres undefined)	?	3.2µM*	-3%	nt	12%	nt
CCOc1ccccc1NC(=O)CN(c1ccc(OC)cc1)S(=O)(=O)c1c(C)[nH]c(=O)[nH]c1=O	-18%	nt	-15%	-84*	24%	-84*
CCOC(=O)c1c(C)[nH]c(C(=O)N/N=C\c2ccccc2O)c1C	12%	15%	-22%	-65*	11%	-8
COc1ccccc1/C=N/NC(=O)c1ccc(C)nc1	-1%	12%	-17%	8	22%	nt
CCSC1=N/C(=C\c2ccc(-c3ccccc3[N+](=O)[O-])o2)C(=O)S1	7.9µM*	46%[0.501 µM]	?	-15	10µM*	0
CC1(C)Oc2ccc(C(=O)NC3CCCC3)cc2N(CC(=O)NC2CCCCC2)C1=O	3%	-6%[12.7 µM]	6%	7	2%	-6
CCc1cccc(NC(=O)Nc2cccs2)c1	?	13µM*	?	-2	-7%	0
O=C(COC(=O)c1cc([N+](=O)[O-])ccc1NCCO)Nc1cccc(S(=O)(=O)N2CCCC2)c1	-7%	45µM*	?	-13	-19%	-15
COc1ccc(-c2nc(CN3CCN(c4cc(C)nc(C)c4)CC3)c(C)o2)c2ccccc12	-7%	nt	-35%	-10	7%	-7
Cc1cccc(N=C/C(C(=O)C(F)(F)F)=C(\O)c2ccco2)c1	5%	44%[59 µM]	-20%	0	25%	-12
CC(C(=O)N(C)Cc1cccc(F)c1)N1CCN(S(=O)(=O)c2ccc3c(c2)OCCCO3)CC1 (centres undefined)	9%	40µM*	-16%	-3	22%	-18
COc1cccc(/C=N/NC(=O)CNC(=O)C2COc3ccccc3O2)c1O (centres undefined)	11%	22%[59 µM]	-15%	?	41%	-83*
OCCN(Cc1ccccc1)Cc1ccc(Cl)cc1Cl	?	7.1µM*	3.5µM*	10	?	29
Cc1cc(C)c2sc(N(CCCN(C)C)C(=O)c3ccc(Br)s3)nc2c1	50µM*	?	?	-4	-3%	0
Cc1c(Cl)cccc1NC(=O)c1ccc2c(c1)nnn2C1CCCC1	1%	0%[59 µM]	-16%	nt	2%	nt
N#Cc1ccc(C(=O)NCC(=O)OC(C(=O)Nc2cc(C(F)(F)F)ccc2Cl)c2ccccc2)cc1 (centres undefined)	nt	nt	-23%	nt	nt	nt
O=C1CC(c2ccccc2)CC2=C1C1(CCCCC1)N=C(Nc1nc3ccccc3o1)N2 (centres undefined)	nt	nt	-22%	nt	nt	nt
Cc1ccc(NC(=O)COc2coc(CN3c4ccccc4CC3C)cc2=O)c(C)c1 (centres undefined)	?	50µM*	?	-2	-15%	4
COC(=O)c1cc2sc(Cl)cc2n1Cc1cc(C)ccc1C	66%	74%[59 µM]	79%	nt	115%	nt
Clc1ccc(-c2nnc(SCc3nc4ccccc4[nH]3)o2)c(Cl)c1	-1%	8.9µM*	-1%	3	13%	-12
Cc1ccc(C)c(N(C)C(=O)c2cc3c(s2)-c2ccccc2OC3)c1	39%	88%[59 µM]	56%	nt	108%	nt
CCC(C)NC(=O)CCC(=O)N1Cc2ccccc2Oc2ncccc21 (centres undefined)	49%[57.1 µM]	11%[59 µM]	-19%	nt	69%	nt
O=C1ON=C(c2ccc(Cl)cc2)/C1=C/c1ccc(O)cc1	?	50µM*	-6%	1	7%	0
